Laboratory results published in PubChem BioAssay AID372 (MTDP, 2006).
In all, about 100,000 compounds went through this assay and about 770 (0.77%) were called active. What follows is part of a selection rich in actives, with near analogues and random picks from the rest. Unmarked numbers belong to inactive results. Rule as the data show it: active = inhibition above about 50%; inactive = the rest.

biological target: Gag-Pol polyprotein (Human immunodeficiency virus type 1 group M subtype B (isolate HXB2)) (UniProt P04585); assay: RNase H inhibition, HIV 1 Gag Pol polyprotein, FRET biochemical assay, screening (AID 372); details: HIV-1 RT RNase H, FRET RNA/DNA substrate fluorescence; at 10 µM; hits give high values

Compound	inhibition
COc1cc(CN2CCN(Cc3ccc(OC)c(OC)c3OC)CC2)cc(OC)c1OC	4%
CCOC(=O)C1=C(C)N=c2s/c(=C\c3ccc(-c4ccc(Cl)cc4Cl)o3)c(=O)n2C1c1ccc(OC)cc1 (stereo unspecified)	12%
COc1cc(/C=N/n2cnnc2)ccc1OCCSc1ccc(C)cc1	15%
O=C(Nc1cccc(Cl)c1)Nc1cc(Cl)ccc1Cl	0%
CCOc1ccc(NC(=S)NC(=O)/C=C/c2ccc(OC)cc2)c([N+](=O)[O-])c1	60% (active)
O=C(O)c1c[nH]c2ccc(Br)cc2c1=O	13%
COc1ccc(CCN=C(Nc2ccccc2)SC2CC(=O)N(c3ccccc3)C2=O)cc1 (stereo unspecified)	6%
COc1ccccc1CC(=O)Nc1ccc(Br)c(C)c1	59% (active)
CCOC(=O)c1c(NC(=O)CSc2nccn2C)sc2c1CCCC2	0%
O=C1NC(=Nc2ccc(O)cc2)S/C1=C/C(Cl)=C/c1ccc([N+](=O)[O-])cc1	0%
COc1cccc(N=Cc2c(O)ccc3ccccc23)c1	13%
CC1(C)CC(=O)C=C(Nc2cc([N+](=O)[O-])ccc2N)C1	7%
COc1cc(/C=C/C(=O)c2c(-c3ccccc3)c3cc(Cl)ccc3[nH]c2=O)cc(Br)c1OC	26%
Fc1ccccc1OCCn1ccnc1	7%
O=C1CC(SC(=NCc2ccc3c(c2)OCO3)Nc2ccccc2)C(=O)N1 (stereo unspecified)	0%
Cc1ccc(C(=O)c2cccc(C(=O)c3ccc(C)cc3)c2)cc1	7%
O=C(Nc1ccc(Cl)c(Cl)c1)OCCOc1ccccc1	50% (active)
COc1ccccc1CC(=O)Nc1cc(C)ccn1	53% (active)
Oc1cccc(/C=N/Nc2nc(-c3ccc(Br)cc3)cs2)c1	16%
COC(=O)c1c(C)oc2ccc(OS(C)(=O)=O)cc12	0%
Cc1ccc(-c2csc(/C(C#N)=C/Nc3cccc(F)c3)n2)cc1	4%
Cc1ccc(Nc2cc(N3CCN(c4ccccc4Cl)CC3)c([N+](=O)[O-])cc2[N+](=O)[O-])cc1	13%
CC(C)c1ccccc1OCCCN1CCCC1	3%

Compound	inhibition
Cc1ccc(OCC(=O)Nc2nc(-c3ccccc3)cs2)c(C)c1	5%
COc1cccc(C(=O)Nc2ccc(-c3cc4ccccc4oc3=O)cc2)c1	45%
Cc1cccc(N2CCN(C(=O)c3ccc(Br)cc3)CC2)c1C	18%
Cc1c(N2C(=O)S/C(=C\c3ccc(N(C)C)cc3)C2=O)c(=O)n(-c2ccccc2)n1C	67% (active)
O=S(=O)(c1ccc(-c2csc(Nc3ccc4c(c3)OCO4)n2)cc1)N1CCOCC1	8%
COc1ccc(C(=O)Nc2ccc3nn(-c4ccc(F)cc4)nc3c2)cc1	0%
CCOc1cc(C(=O)Nc2ccc(NC(=O)c3cc4ccccc4o3)c(OC)c2)cc(OCC)c1OCC	11%
COc1ccc(N2C(=O)/C(=C/c3cn(Cc4ccccc4)c4ccccc34)C(=O)NC2=S)cc1	15%
O=C(/C=C/c1ccc(-c2ccccc2[N+](=O)[O-])o1)Nc1ccc(-c2nc3cc(Cl)ccc3o2)cc1	53% (active)
C=CCN1C(=O)/C(=C/c2cc(C)n(-c3ccc(C(=O)O)cc3C)c2C)C(=O)NC1=S	6%
O=C(N=Nc1c(O)n(CN2CCCCC2)c2ccccc12)c1ccncc1	0%
Cc1ccc(N2C(=O)C3C4C=CC(O4)C3C2=O)c(C)c1 (stereo unspecified)	5%
Cc1cc(OCc2nc(-c3ccc(Cl)cc3Cl)no2)ccc1Br	7%
COc1cccc2cc(-c3csc(Nc4ccc(C(C)=O)cc4)n3)c(=O)oc12	14%
COC(=O)c1ccc(COc2ccc3c(c2)oc(=O)c2ccccc23)cc1	48%
COc1ccc(C2CC(=O)C3=C(C2)NC(C)=C(C(=O)OCCOc2ccccc2)C3c2cccc(Br)c2)cc1 (stereo unspecified)	6%
O=C(COc1ccccc1[N+](=O)[O-])Nc1ccc2oc(-c3cccc4ccccc34)nc2c1	13%
CC(=O)C1=C(O)C(=O)N(c2ccc(Br)cn2)C1c1ccc([N+](=O)[O-])cc1 (stereo unspecified)	0%
CCN1C(=O)/C(=C\c2cc(OC)ccc2O)SC1=S	24%
O=C(Nc1ccc2oc(-c3cccc(Cl)c3)nc2c1)c1cccc(F)c1	50% (active)
Cc1cccc(C(=O)NC(=S)Nc2ccc(-c3nc4ccccc4s3)cc2)c1	35%
O=C1c2ccccc2NC(c2ccccc2O)N1Cc1ccco1 (stereo unspecified)	5%
COc1ccc(-n2nc3ccc(NC(=O)c4ccc(I)cc4)cc3n2)cc1	51% (active)

Compound	inhibition
COc1ccc2ccccc2c1C=Nc1ccc(C)cc1O	27%
O=C(O)c1cc(Br)ccc1N=Cc1ccc2c(c1)OCO2	8%
O=C(O)c1ccc(Nc2ccnc3cc(Cl)ccc23)cc1	3%
CCc1ccccc1NC(=O)c1nn2c(c1Cl)NC(c1ccc(C)cc1)CC2C(F)(F)F (stereo unspecified)	9%
COc1cc(NC(=O)c2cc(Cl)c(OC)c(Cl)c2)ccc1NC(=O)c1cc2ccccc2o1	52% (active)
COc1ccc(C2C3=C(CC(C)(C)CC3=O)Nc3ccccc3N2C(=O)CC(C)C)cc1 (stereo unspecified)	3%
O=C(N/N=C/c1cccc(O)c1O)c1ccccc1	31%
COc1ccc2c(c1)-c1c(ssc1=S)C(C)(C)N2C(=O)c1ccccc1Br	27%
O=C(NNC(=O)c1cccc(C#Cc2ccccc2)c1)c1ccc(Br)cc1	46%
C=CCNC(=O)CN(c1cccc(OC)c1)S(=O)(=O)c1ccccc1	0%
CC(C)Cc1ccc(-c2csc(/C(C#N)=C/Nc3ccccc3)n2)cc1	0%
O=C(c1ccc(Cl)c(Cl)c1)c1ccc(N2CCOCC2)c([N+](=O)[O-])c1	54% (active)
O=C(NNc1nc(Nc2ccccc2)nc(N2CCOCC2)n1)Nc1ccc(Cl)cc1	72% (active)
C=CCN1C(=O)/C(=C\c2ccc(-c3ccc([N+](=O)[O-])cc3)o2)C(=O)NC1=S	10%
O=C(C[n+]1cccc(NC(=O)c2ccccc2)c1)c1ccc2c(c1)Cc1ccccc1-2	24%
CCOC(=O)C1=C(C)N=c2s/c(=C\c3cc(Br)c(OC)c(OC)c3)c(=O)n2C1c1ccc(OC)c(OC)c1 (stereo unspecified)	18%
CCOC(=O)C1=C(O)/C(=C/c2cc(OC)c(O)c(OC)c2)SC1=Nc1ccccc1	13%
CCOC(=O)C1=C(CC)OC(N)=C(C#N)C1c1cccs1 (stereo unspecified)	30%
O=C(Nc1ccc(-c2nc3ccccc3o2)c(O)c1)c1ccc(-c2cccc(Cl)c2)o1	10%
Cc1cccnc1NC(=O)Nc1cccc(F)c1	7%
O=c1oc2cc(OCc3c(F)cccc3Cl)ccc2cc1-c1ccccn1	8%
COC(=O)c1ccccc1NS(=O)(=O)c1ccccc1	57% (active)
COc1ccc(C(=O)Nc2ccc(NC(=O)c3ccco3)c(OC)c2)cc1Cl	1%

Compound	inhibition
Cn1c(SC/C=C/c2ccccc2)nc2sc3c(c2c1=O)CCC3	2%
CCOC(=O)C1=C(C)NC2=C(C(=O)CC(C)(C)C2)C1c1cccc(O)c1 (stereo unspecified)	0%
N=C1S/C(=C\c2ccc(-c3ccc(F)cc3)o2)C(=O)N1c1ccc2c(c1)OCO2	52% (active)
Cc1ccc2c(c1)-c1c(ssc1=S)C(C)(C)N2C(=O)c1ccco1	48%
CCOC(=O)C1=C(C)NC2=C(C(=O)CC(c3ccc(OC)cc3)C2)C1c1ccccc1OC(C)C (stereo unspecified)	1%
N#C/C(=C/c1cccc2ccccc12)c1ccc([N+](=O)[O-])cc1	36%
O=c1c2ccccc2c(-c2ccccc2)nn1CCc1ccccc1	53% (active)
Cc1cccc(-n2c(C)cc(/C=C3/SC(=S)NC3=O)c2C)c1	56% (active)
Cc1ccc(/C=C2\SC(=Nc3ccc(F)cc3)NC2=O)o1	26%
O=[N+]([O-])c1ccc(NCCCNS(=O)(=O)c2ccc(Cl)cc2)cc1	8%
O=P(O)(OC(c1ccccc1)C(F)(F)F)c1ccccc1 (stereo unspecified)	2%
O=C(Nc1ccc2c(c1)C(=O)c1ccccc1C2=O)c1cccc(F)c1	49%
COc1cc(NC(=O)c2cc(Cl)ccc2OC)ccc1NC(=O)c1cc2ccccc2o1	55% (active)
CCOc1ccc(/C=C2/SC(NC(C)=O)=NC2=O)cc1	0%
Cc1ccc(-c2nc3ccccc3s2)cc1NC(=O)COc1ccc(Cl)cc1	69% (active)
N=C1S/C(=C\c2ccc(-c3ccc([N+](=O)[O-])cc3)o2)C(=O)N1c1ccc2c(c1)OCO2	12%
Cc1ccc(OCCOc2cccc(/C=C3\SC(=S)NC3=O)c2)c(C)c1	40%
CC(=O)c1cccc(NC(=O)CC2S/C(=N\N=C(/C)c3ccc(Cl)cc3)NC2=O)c1 (stereo unspecified)	13%
CCOC(=O)C1=c2s/c(=C\c3cccnc3)c(=O)n2C(N)=C(C#N)C1c1cccnc1 (stereo unspecified)	7%
Cc1ccc(-c2nc3cc(NC(=O)/C=C/c4ccco4)ccc3o2)cc1	12%
Cc1ccccc1CNS(=O)(=O)c1cccs1	0%
CC(=O)N1CCN(c2ccc(NC(=O)c3ccc(-c4ccccc4)cc3)cc2)CC1	5%
